esBAF inh: blocks esBAF chromatin remodeling in mouse ES cells | Bmi1-luciferase knock-in reporter, 24 h; 100% = twice the neutral-well signal | reporter increase, % at 12.5 µM | hit rate 2% among 350,000 | AID 602393; in the data active = activation above about 40%; inconclusive = no clear call, values can overlap the other calls;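 note: a rise in the Bmi1 reporter signal indicates esBAF inhibition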
Wnt act: Wnt/beta-catenin pathway activation. Wnt/beta-catenin reporter cell assay, activator, plate reader. activation, % at 9.35 µM. hit rate 1.2% among 300,000; in the data active = activation above about 30%, passing the limit was not always enough; inconclusive = no clear call, values can overlap the other calls
MITF TRPM1 HTS: activators of MITF-driven TRPM1 promoter activity in SK-MEL-5 cells; SK-MEL-5 TRPM1-promoter luciferase, 24 h; % of positive control, neutral wells = 0; activation, % at 12.5 µM; hit rate 0.75% among 300,000;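 active = mean activation of at least 80% with every replicate also reaching 80%; inconclusive = mean reaches 80% but some replicate falls short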
FGF22 binding: shifts melting point of recombinant human FGF22. Q9HCT0. recombinant FGF22 thermal shift, SYPRO orange fluorescence; percent of sucrose octasulfate shift, DMSO zero. activity (Tm shift, normalised), % at 9.99 µM. hit rate 1.5% among 340,000. AID 651658;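 active = mean Tm shift, scaled 0 neutral to 100 positive control, at about 1.3% or above, every replicate too, limit read from the data; inconclusive = no clear call, values can overlap the other calls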
AF4-AF9 inh: inhibitors of human MLL-AF4/AF9 interaction; P42568; AlphaScreen, biotin-AF4 peptide binding to FLAG-AF9; inhibition, % at 10 µM; hit rate 0.47% among 350,000; AID 651704;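 active = every replicate reaching a set inhibition limit, whatever the replicate mean, cut at about 25% in these data; inconclusive = mean inhibition reaches that limit but some replicates miss it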
Target sequence (P42568 whole entry, looked up): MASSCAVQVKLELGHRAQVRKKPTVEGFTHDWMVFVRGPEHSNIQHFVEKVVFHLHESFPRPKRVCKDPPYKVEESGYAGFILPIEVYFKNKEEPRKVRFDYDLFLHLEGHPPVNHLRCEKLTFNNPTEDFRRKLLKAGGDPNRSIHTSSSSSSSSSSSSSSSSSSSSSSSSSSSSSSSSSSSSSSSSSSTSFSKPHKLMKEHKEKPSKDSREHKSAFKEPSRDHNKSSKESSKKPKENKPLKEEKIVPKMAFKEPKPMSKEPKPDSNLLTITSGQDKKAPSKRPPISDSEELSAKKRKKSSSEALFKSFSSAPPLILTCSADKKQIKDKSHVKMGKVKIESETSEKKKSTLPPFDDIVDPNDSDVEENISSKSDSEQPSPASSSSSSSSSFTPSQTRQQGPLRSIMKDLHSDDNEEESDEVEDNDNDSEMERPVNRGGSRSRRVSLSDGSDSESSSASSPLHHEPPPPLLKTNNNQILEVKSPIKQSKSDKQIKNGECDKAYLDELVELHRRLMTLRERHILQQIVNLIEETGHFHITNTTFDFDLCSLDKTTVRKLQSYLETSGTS
SMARCA2 activ: activators of SMARCA2 function. MG213 cells, MMTV-luciferase reporter, dexamethasone, overnight. activation, % at 9.1 µM. hit rate 1% among 370,000. AID 652017; in the data active = activation above about 7.8%
Numbers stand for hits; n = inactive; u = inconclusive; x = not tested or not shown. Most compounds without a hit are left out; they make up all but 4.3% or so of the library.

SMILES | esBAF inh | Wnt act | MITF TRPM1 HTS | FGF22 binding | AF4-AF9 inh | SMARCA2 activ
COc1ccc(-c2ccc(OC)cc2)cc1 | 53.7 | x | u | x | x | n
Cn1ccs/c1=N\C(=O)Nc1ccccc1 | 56 | n | 91 | n | n | n
COCC(=O)Nc1ccc2c(c1)C(=O)N(C)C[C@@H](OC)[C@@H](C)CN(Cc1ccccc1F)[C@H](C)CO2 | n | x | x | n | n | x
N#CC(=C1CCCC1)c1nc(-c2ccccc2)cs1 | x | x | 121 | x | x | n
CCOCC(=O)Nc1ccccc1C(=O)N1CCOCC1 | n | n | n | 44 | n | n
CC(C)OCCCN1CN(S(=O)(=O)c2ccccc2)c2nc3ccccc3nc21 | 43 | n | n | x | x | n
O=C(Nc1ccccc1F)C(=O)Nc1cccc2ccccc12 | 62.5 | n | x | n | n | n
CCn1c(SCC(N)=O)nc2cc(S(=O)(=O)N3CCOCC3)ccc21 | x | n | n | n | n | n
CCN1CCN(c2ccc(S(=O)(=O)N3CCCCC3)cc2NC(=O)c2ccc([N+](=O)[O-])s2)CC1 | n | n | n | n | 29 | n
N#C/C(=C\c1ccc(OCc2ccccc2)cc1)C(N)=O | x | 41 | n | n | n | n
COc1ccc(/C=N/NC(=O)c2nnn(-c3nonc3N)c2C)cc1OC | n | n | x | n | n | n
CCN(C[C@@H]1[C@@H](c2ccccc2)[C@H](CO)N1CC1CC1)C(C)=O | n | x | x | n | n | x
CC(c1nnc(SCC(=O)N(C)C2CCS(=O)(=O)C2)n1-c1ccccc1)N(C)C (stereo not drawn) | n | n | n | n | 33.6 | n
COc1ccc(N2c3ccccc3CN(Cc3ccccc3)[C@@H](C)[C@H]2Cc2c(C)cccc2C)cc1 | x | n | x | n | n | n
c1ccc(-n2ncc3c(NCc4ccco4)ncnc32)cc1 | 57 | u | n | x | x | n
Cc1ccc(SCc2cn3cccnc3n2)cc1 | 46.0 | x | n | x | x | n
COc1ccc(C(=O)NC(=S)Nc2cc3oc4ccccc4c3cc2OC)cc1 | x | n | n | 44 | n | n
O=C(Nc1cccc(C(F)(F)F)c1)c1cccc(NS(=O)(=O)c2ccc(Br)c(C(=O)O)c2)c1 | x | n | n | n | n | n
C[C@@]12C(=O)N(c3cccc(Cl)c3)C(=O)N1[C@@H]1c3ccccc3OC[C@@H]1[C@H]2c1ccccc1 | n | n | n | n | 42.8 | n
CCc1nc2ccccc2c(C(=O)NCc2ccccc2)c1C | x | n | n | 43 | n | n
CN(C(=O)CSc1ncnc2sccc12)C1CCCCC1 | 75 | 47 | n | n | n | n
O=C(c1ccc(F)cc1)N1CCCCN2[C@@H](CO)[C@H](c3ccc(/C=C/c4ccccc4)cc3)[C@@H]2C1 | n | x | x | n | n | x
O=C(NCc1ccccn1)Nc1ccc(Cl)cc1Cl | x | n | n | n | n | n
COc1ccc(/C=C/C(=O)Nc2cccc(S(=O)(=O)NC3=NCCCCC3)c2)cc1 | n | n | n | n | n | n
COc1ccccc1C(=O)Nc1ccc(Br)cc1C | n | 37 | n | n | n | n
SMILES | esBAF inh | Wnt act | MITF TRPM1 HTS | FGF22 binding | AF4-AF9 inh | SMARCA2 activ
COCC(=O)Nc1ccc2c(c1)C(=O)N(C)C[C@H](OC)[C@H](C)CN(C(=O)c1cnccn1)[C@H](C)CO2 | n | x | x | n | n | x
COCC(=O)N1C[C@@H]2[C@H](c3ccccc31)[C@H](CO)N2C(=O)C1CC1 | n | x | x | n | n | x
Cc1cc(C)c(O)c(C(=O)CC2CC(=O)NC(=O)C2)c1 | x | n | x | n | n | n
COc1cc(/C=C2\CC/C(=C\c3cc(OC)c(OC)c(OC)c3)C2=O)cc(OC)c1OC | x | x | n | n | n | n
Cc1ccc(C(=O)c2oc3ccc(Cl)cc3c2NC(=O)CN2CCN(C)CC2)cc1 | n | n | n | n | 31 | n
CCCOC1CCCN(C(=O)c2cc(COc3c(F)cccc3F)on2)C1 (stereo not drawn) | 88.8 | n | n | n | n | n
Fc1cc(F)cc(NC(=S)NCCCN2CCOCC2)c1 | n | n | n | 43.5 | n | n
C[C@@H]1CN([C@H](C)CO)C(=O)c2cc(C#CC3CC3)cnc2O[C@H]1CN(C)C(=O)c1ccccc1 | n | x | x | n | n | x
O=C(O)COc1ccc(C(=O)Cc2ccc3c(c2)OCCCO3)c(O)c1 | n | n | n | n | n | n
O=S(=O)(c1ccccc1)N1CC[C@@H]2[C@H](CO)Nc3ccc(Br)cc3[C@@H]21 | n | x | x | n | n | x
CC(=O)c1ccc(Nc2ccc(-c3ccccc3C)nn2)cc1 | 82.5 | 38.7 | 85.1 | n | n | n
Cc1ccc(S(=O)(=O)N2CCCC(C(=O)Nc3cccnc3)C2)cc1 (stereo not drawn) | n | x | x | x | x | n
O=C(CSCc1ccccc1)NCCCN1CCOCC1 | n | n | n | 44.2 | n | n
O=C(CC1CCCCC1)Nc1nc2ccccc2s1 | x | n | n | n | n | n
O=C(CN1CCC(NC(=O)C2CCCCC2)CC1)Nc1ccccc1 | n | n | n | n | n | n
COc1ccc(NC(=O)C/C(C)=N/NC(=O)C(=O)NC(C)C)c(OC)c1 | x | n | n | n | n | 7.9
O=C(/C=C/c1ccc(-c2ccccc2[N+](=O)[O-])o1)c1ccco1 | x | 171.6 | n | n | n | n
COc1ccc(NS(=O)(=O)c2cn(C)c(=O)n(C)c2=O)cc1 | n | 42 | n | n | n | n
O=C(Nc1ccc(F)cc1)N1CCCCN2[C@H](CO)[C@@H](c3ccc(C#CC4CC4)cc3)[C@H]2C1 | n | x | x | n | n | x
CC1(c2ccccc2)NC(=O)N(CC#N)C1=O (stereo not drawn) | x | 35.6 | n | n | n | n
Cc1ccc(N2C(=O)c3ccc(N)cc3C2=O)cc1 | 66.9 | 68.8 | x | x | x | n
Clc1ccccc1-c1nc2ccccc2[nH]1 | x | 48 | x | n | n | n
COc1ccc(CN(C)C[C@@H]2OCCCC[C@@H](C)Oc3ccc(NC(=O)c4ccncc4)cc3C(=O)N([C@H](C)CO)C[C@H]2C)cc1 | n | x | x | n | n | x
CCc1cc(CN2CCOCC2)c(NC(=O)c2ccccc2)s1 | n | n | n | 43 | n | n
COc1ccc(NC(=O)c2sc(SCc3ccccc3)nc2N)cc1 | n | n | n | x | x | n
SMILES | esBAF inh | Wnt act | MITF TRPM1 HTS | FGF22 binding | AF4-AF9 inh | SMARCA2 activ
CN(C)c1ccc(/C=N/NC(=O)CNC(=O)c2ccncc2)cc1 | n | n | n | n | n | n
O=C(COC(=O)C1CCCN1C(=O)C12CC3CC(CC(C3)C1)C2)c1ccc(Br)cc1 (stereo not drawn) | x | n | n | 44.4 | n | n
COc1cc2c(cc1NC(=O)CSc1ccccn1)oc1ccccc12 | 49 | x | 95 | x | x | n
CCOc1ccc2oc(C(=O)Nc3ccc(C)cn3)c(C)c2c1 | 85 | n | x | n | n | n
CC(C)(C)NC(=O)c1cccc(NC(=O)c2ccc3c(c2)C(=O)N(C(C)(C)C)C3=O)c1 | n | n | n | n | n | n
COc1ccc(Cl)c(-c2cc(C(=O)NCc3ccc(C(F)(F)F)cc3)[nH]n2)c1 | n | n | x | n | n | n
Oc1ccc(/C=N/N(c2ccccc2)c2ccccc2)cc1O | n | n | n | n | n | n
C[C@H]1CN([C@@H](C)CO)C(=O)c2cccc(NC(=O)c3nc4ccccc4s3)c2O[C@H]1CN(C)S(=O)(=O)c1ccc(F)cc1 | n | x | x | n | n | x
